Results reported in PubChem BioAssay AID651640 (Broad Institute, 2012).
Screen size: about 350,000 compounds; about 6,000 (1.7%) were called active. Another 5% or so got no clear call; they are omitted. The list comes from a sample in which actives are over-represented; it also holds similar structures and randomly drawn compounds. Values without a mark were called inactive. No stated cut-off is given here; in the data, active means CPE inhibition above about 20% (passing the limit was not always enough); inconclusive means no clear call, values can overlap the other calls; tested in BHK-21 cells.

Test: inhibitors of DENV2 cytopathic effect, primary screen, cell-based, plate reader, single concentration (AID 651640);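 further: 0% = median of neutral control wells and 100% = median of positive control wells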
Settings: DENV2-infected cells, cytopathic effect rescue, at 9.99 µM, active compounds read high

SMILES | CPE inhibition
Cc1noc(C)c1NC(=O)Nc1ccc2c(c1)CC(=O)N([C@H](C)CO)C[C@@H](C)[C@H](CN(C)S(=O)(=O)c1cccs1)O2 | 5.9%
COc1ccc(NC(=O)N(C)C[C@H]2Oc3ccc(NS(=O)(=O)c4cccs4)cc3C(=O)N([C@@H](C)CO)C[C@H]2C)cc1 | -6.98%
Cc1cc(C)n2c(NCc3ccccc3)c(CC(C)C)nc2n1 | -7.45%
C[C@H](CO)N1C[C@H](C)[C@@H](CN(C)Cc2ccc(C(F)(F)F)cc2)OCCCC[C@H](C)Oc2ccc(NC(=O)C3CCCCC3)cc2C1=O | -1.83%
C[C@@H]1CN([C@H](C)CO)C(=O)c2cccc(NS(=O)(=O)c3ccc(F)cc3)c2O[C@@H]1CN(C)C(=O)Nc1ccc(F)cc1 | 10.9%
CCCNC(=O)[C@H]1[C@H](CO)[C@H]2Cn3c(cccc3=O)[C@H]2N1Cc1ccccc1Cl | 140% (active)
C[C@H](O)C#Cc1cnc2c(c1)C(=O)N([C@H](C)CO)C[C@@H](C)[C@@H](CN(C)C(=O)Nc1ccc(C(F)(F)F)cc1)O2 | -2.9%
Cc1ccccc1OCCC(=O)OCC(=O)NCCc1ccc(S(N)(=O)=O)cc1 | 47.5% (active)
Cc1ccc(-c2cc(=O)c3ccc(Cl)cc3[nH]2)cc1 | 0.541%
CO[C@H]1CN(C)C(=O)c2ccc(NC(=O)c3cccc(F)c3)cc2OC[C@H](C)N(CC2CC2)C[C@@H]1C | -4.07%
CC(C)NC(=O)Nc1ccc2c(c1)C(=O)N([C@H](C)CO)C[C@@H](C)[C@@H](CN(C)C(=O)c1ccncc1)OCCCC[C@H](C)O2 | -1.8%
COc1ccc(S(=O)(=O)Nc2ccc3c(c2)C(=O)N([C@@H](C)CO)C[C@H](C)[C@H](CN(C)S(=O)(=O)c2c(C)noc2C)OCCCC[C@@H](C)O3)cc1 | 36% (active)
C[C@H](CO)N1C[C@H](C)[C@@H](CN(C)S(=O)(=O)c2ccccc2)Oc2ccc(NC(=O)Nc3ccc(F)cc3)cc2CC1=O | 13.5%
CNC[C@@H]1Oc2cc(C#Cc3ccc(F)cc3)ccc2S(=O)(=O)N([C@@H](C)CO)C[C@H]1C | 7.09%
C/C=C/c1cnc2c(c1)C(=O)N([C@H](C)CO)C[C@H](C)[C@H](CN(C)C(=O)c1cccc(F)c1)O2 | -1%
C[C@H](CO)N1C[C@H](C)[C@@H](CN(C)Cc2ccc(Cl)c(Cl)c2)Oc2ccc(NC(=O)Nc3ccc(C(F)(F)F)cc3)cc2CC1=O | -2.55%
Cc1ccc(C(=O)C(=S)N2CCOCC2)cc1 | 41.4% (active)
CN(C)CC(=O)N1CC2(C1)[C@H](c1ccccc1)[C@H](CO)N2C(=O)C1CC1 | 24.3% (active)
C[C@@H]1CN([C@@H](C)CO)C(=O)c2cc(N(C)C)ccc2O[C@@H](C)CCCCO[C@@H]1CN(C)C(=O)CCC(F)(F)F | 5.58%
COCC(=O)N1[C@H](CO)[C@@H](c2ccccc2)[C@H]1CN(C)C(=O)c1ccncc1 | -13.8%
CCc1ccc2c(c1)NC(=O)C2(C)Cc1ccc(OC(F)(F)F)cc1 (stereo not drawn) | 48.3% (active)
CCCNC(=O)N1CC2(C1)[C@H](c1ccccc1)[C@@H](CO)N2C(=O)C1CC1 | 16.7%
COc1ccc(CN(C)C[C@@H]2Oc3ccc(NC(=O)Nc4ccc(OC)cc4)cc3C(=O)N([C@H](C)CO)C[C@H]2C)cc1 | -3.17%
